In the library only some 5.4% were active in any assay of this set; here they are far more common.
CSC inhib: blocks cancer stem cells; actives 1.1% (n = 300,000); inhibition, % at 7.5 µM; cancer stem cell-like cells viability, luminescence; in the data active means inhibition above about 75%; inconclusive means no clear call, values can overlap the other calls; tested in HMLE shEcad cells
Calb FLC: C. albicans growth modulation with fluconazole | C. albicans CaCi-2 (fluconazole-resistant clinical isolate) + fluconazole, Alamar Blue growth, 48 h | growth inhibition, % (test concentration not listed) | actives 0.57% (n = 300,000);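 active means growth inhibition above about 58% in most replicates, limit read from the data, passing the limit was not always enough; inconclusive means exactly half the replicates above a set limit; inactive means most replicates below a set limit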;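 further: all wells also contain fluconazole at 8 µg/ml as a sub-toxic cotreatment; 0% = median of DMSO wells and 100% = median of geldanamycin control wells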
PP5 inh: inhibitors of human protein phosphatase 5 (PP5) | P53041 | purified PP5c, OMFP substrate fluorescence | inhibition, % at 6.7 µM | AID 1987 | actives 0.18% (n = 320,000);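 active means inhibition above the campaign's mean inhibition across all tested compounds plus 3 SD, cut at about 9.5% in these data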;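 further: 0% = DMSO only and 100% = 100 µM cantharidin control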
ALR H2O2 inh: blocks human ALR sulfhydryl oxidase activity; inhibition, % (no concentration beside the values); P55789; actives 3.8% (n = 290,000); purified ALR, DTT oxidation, H2O2 HRP-luminol luminescence;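 active means mean replicate inhibition above about 79%, with every replicate also reaching it, limit read from the data; inconclusive means only one of the two criteria met; inactive means mean below limit and not every replicate reaching it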
Target sequence (P55789 whole entry, looked up): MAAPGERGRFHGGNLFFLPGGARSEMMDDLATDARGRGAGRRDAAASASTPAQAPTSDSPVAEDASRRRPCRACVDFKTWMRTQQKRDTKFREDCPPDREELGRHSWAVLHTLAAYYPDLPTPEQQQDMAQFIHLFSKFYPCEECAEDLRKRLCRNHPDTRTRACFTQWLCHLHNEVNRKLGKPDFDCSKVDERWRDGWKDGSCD
PP1 inh: PP1-alpha (human) inhibition in PP5 counter-screen; AID 2235; inhibition, % at 6.7 µM; purified PP1alpha, OMFP fluorescence; actives 0.9% (n = 320,000); P62136;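 active means inhibition above the mean inhibition of all tested compounds plus 3 SD, computed separately for each screening campaign, cut at about 15% in these data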
Target sequence (P62136 whole entry, looked up): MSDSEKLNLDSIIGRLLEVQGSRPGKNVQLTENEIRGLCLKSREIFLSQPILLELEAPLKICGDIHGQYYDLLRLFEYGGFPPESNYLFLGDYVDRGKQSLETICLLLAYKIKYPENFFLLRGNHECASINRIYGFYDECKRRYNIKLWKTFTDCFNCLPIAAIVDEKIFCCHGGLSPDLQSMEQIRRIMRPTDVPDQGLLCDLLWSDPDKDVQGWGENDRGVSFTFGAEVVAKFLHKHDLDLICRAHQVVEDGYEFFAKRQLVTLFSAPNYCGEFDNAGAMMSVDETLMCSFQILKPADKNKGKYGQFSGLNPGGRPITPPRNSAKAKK
The depositor's hits bear a star; ? = inconclusive; / = no result given.

SMILES | CSC inhib | Calb FLC | PP5 inh | ALR H2O2 inh | PP1 inh
CCCN(CCC)C1CCc2ccc(O)cc2C1 (configuration not stated) | -15 | / | -1 | 13 | -4
Cc1cc(-c2ccccc2)cc(-c2ccccc2)[n+]1CCc1ccccc1 | 16 | 97* | 0 | -19 | 3
CCCCC/C(=N/O)c1c(C)[nH]c2ccccc12 | 0 | -2 | 2 | 99* | -3
CCN(CC)C(=O)c1ccc(NC(=O)COC(=O)c2ccc(Cl)s2)cc1 | -11 | / | 2 | / | -4
CC(=O)c1ccc2c(c1)C1C(Cl)C(Sc3ccccc3[N+](=O)[O-])CC1C(C(=O)O)N2 (configuration not stated) | 9 | / | 3 | 95* | 5
OC1(c2ccc(F)cc2)CCNC1 (configuration not stated) | -10 | -4 | 0 | -3 | -3
Cc1cc(C)cc(N2C(=O)NC(=O)/C(=C\c3cccn3-c3ccc(Cl)cc3)C2=O)c1 | / | -3 | 3 | 98* | -1
O=C(COC(=O)c1ccc(O)cc1)Nc1ccc(Cl)cc1C(=O)c1ccccc1 | 7 | 13 | 3 | 96* | 1
COc1cc(/C=C/[N+](=O)[O-])ccc1O | 1 | 3 | 1 | 43 | -1
Cc1cc(=O)oc2cc3c(cc12)CCCN3 | -2 | 2 | -1 | 93* | -3
C=CCn1c(O)c(/C=N/NC(=O)CCCC)c(=O)[nH]c1=S | -1 | -2 | -4 | 90* | -6
O=c1nc(/C=C/c2ccc(Cl)cc2Cl)cc(C(F)(F)F)[nH]1 | 108* | 0 | / | 6 | /
Cc1cc(/C=C2/C(=O)NC(=O)N(Cc3ccco3)C2=O)c(C)n1-c1ccccc1 | / | 3 | 2 | 92* | 8
CCN1CCN(c2ccc(N)c(C)c2)CC1 | 0 | 10 | -1 | 96* | -3
CCOc1c(Cl)cc(CNCCc2c[nH]c3ccccc23)cc1OC | 37 | -1 | 2 | 10 | 1
CCOc1ccc2nc(N=Nc3c(O)[nH]c(=S)[nH]c3=O)sc2c1 | -2 | 10 | 3 | 96* | 3
Nc1ccc(N2CCN(Cc3ccccc3Cl)CC2)c(Cl)c1 | 79* | -12 | 5 | 89* | 5
CCOc1ccc(-n2c(O)c(C=Nc3ccc(N(CC)CC)cc3)c(=O)[nH]c2=O)cc1 | / | ? | 2 | -1 | -3
O=C1C(Cl)=CC(=Nc2ccc(O)cc2)C=C1Cl | / | / | 1 | 99* | -2
COC(=O)C1=C(c2cccc(OCc3ccccc3)c2)C[C@@H]2CC[C@H]1N2C(=O)NCCOc1ccc(OC)cc1 | 19 | / | 4 | -6 | 8
CCOC(=O)/C(CCCN(CC)CC)=N\O | -5 | -5 | 2 | -3 | -1
CCN(CC)c1ccc(N=Cc2c(O)n(-c3ccccc3C)c(=O)[nH]c2=O)cc1 | -2 | ? | 3 | 98* | 2
CN(C)CCNC(=O)c1cccn(Cc2cc(C(F)(F)F)cc(C(F)(F)F)c2)c1=O | 1 | -2 | -3 | 8 | -1
C/C(=N\NP(=S)(c1ccccc1)c1ccccc1)c1ccc(O)cc1O | -6 | 8 | 3 | -7 | 0
O=C(O)CCn1cc(C=C2C(=O)NC(=S)NC2=O)c(-c2ccccc2)n1 | / | 0 | 1 | 87* | 2
SMILES | CSC inhib | Calb FLC | PP5 inh | ALR H2O2 inh | PP1 inh
CCn1c(O)c(C=NCCN2CCOCC2)c(=O)n(CC)c1=S | -2 | 7 | 0 | -11 | 0
Cc1cc(C)cc(N2C(=O)NC(=O)/C(=C\c3cccn3-c3ccccc3)C2=O)c1 | ? | -6 | 1 | 51 | 3
COc1ccc(OC)c(-n2c(O)c(/C=C3\C(C)=Nc4ccccc43)c(=O)[nH]c2=O)c1 | 0 | -5 | -1 | 13 | -4
COc1ccccc1-n1c(O)c(/C=N/NC(=S)Nc2ccccc2)c(=O)[nH]c1=S | -20 | 0 | -1 | 92* | 0
CCOC(=O)C1=C(N)OC2=C(C(=O)CCC2)C12C(=O)N1c3c(ccc(C)c32)C(C)=CC1(C)C (configuration not stated) | 11 | 25 | 1 | -13 | 0
CCn1nc(/C=C/c2ccccc2)nc2c(=O)n(C)c(=O)nc1-2 | / | 101* | / | / | /
COC(=O)C1=C(c2ccc(OC(F)(F)F)cc2)C[C@@H]2CC[C@H]1N2C(=O)NCc1ccc(F)cc1 | 4 | / | 4 | -6 | 5
CCOc1ccc(C2(C#N)CC[N+](C)(C)CC2)cc1 | 3 | -7 | 2 | 1 | -1
Cc1ccsc1-c1nc(CSCC(=O)N2CCC3(CC2)OCCO3)c(C)o1 | -8 | -6 | -1 | 99* | 2
CCCCCn1c(N)c(C(=O)NCCN2CCOCC2)c2nc3ccccc3nc21 | 49 | -1 | 3 | -6 | 3
Cc1ccc(N/N=C/c2c(O)n(-c3ccccc3)c(=O)[nH]c2=O)cc1 | 96* | -4 | 0 | 58 | -2
COc1ccc(C(CN(C)C)C2(O)CCCCC2)cc1 (configuration not stated) | -13 | -9 | -1 | -3 | 0
C[C@]12C=CC(=O)C=C1CC[C@@H]1C2CC[C@]2(C)OC(=O)CCC12 (some centres not stated) | -2 | 9 | -1 | 0 | -2
CCC(C)N1C(=O)NC(=O)C2(Cc3c(ccc4ccccc34)N(C)C2)C1=O (configuration not stated) | 13 | 21 | 6 | 93* | 3
Clc1ccccc1CN1CCN(c2cccc3[nH]ccc23)CC1 | 23 | -6 | 0 | 97* | -3
CC(C)[C@H]1C(=O)N2CCC[C@H]2[C@]2(O)O[C@](NC(=O)[C@@H]3C=C4c5cccc6[nH]cc(c56)C[C@H]4N(C)C3)(C(C)C)C(=O)N12 | -4 | / | 5 | -23 | 1
COc1cc(/C=C/C(=O)c2c(O)n(CCc3ccccc3)c(=O)[nH]c2=O)ccc1O | -11 | 1 | 3 | 97* | 5
CC(=O)Nc1ccc(OC(=O)N(C)c2ccccc2)cc1 | -6 | 6 | 2 | -8 | 0
CCCC/C(=N/O)c1c(C)[nH]c2ccccc12 | 8 | -1 | 2 | 99* | -3
CC1CC(OP(O)(=S)c2ccc(N(C)C)cc2NC(=O)c2cccs2)CC(C)(C)C1 (configuration not stated) | -16 | 70 | -1 | 99* | 5
C=CCN1C(=O)NC(=O)/C(=C/c2cnc(SC)nc2)C1=O | -6 | -3 | 2 | 18 | -1
CC1CN=C(NC(C)c2ccccc2)S1 (configuration not stated) | 0 | -1 | 3 | / | -2
Cc1cccc(C(O)(C(=O)NNC(=O)CN2CCN(C)CC2)c2cccc(C)c2)c1 | -1 | -12 | 0 | 1 | -3
C[n+]1c(-c2ccccc2)cc(-c2ccc(O)cc2)cc1-c1ccccc1 | 3 | -15 | 0 | ? | 0
CCCCn1c(O)c(C(CC)=Nc2ccc(OCC)cc2)c(=O)[nH]c1=O | -6 | -2 | 1 | -6 | 9
CCN(CC)c1ccc(/C=C/[N+](=O)[O-])cc1 | 69 | -2 | -1 | 99* | 2
Oc1cc2c(cc1O)[C@H]1c3ccccc3CN[C@@H]1CC2 | 1 | / | 3 | 99* | -5
Oc1ccccc1/C=N/NP(=S)(c1ccccc1)c1ccccc1 | 97* | 14 | 1 | -1 | 0

Assay outcomes from PubChem.
